Source: PubChem
TDP1 cell noCPT: qHTS for Inhibitors of human tyrosyl-DNA phosphodiesterase 1 (TDP1): qHTS in cells in absence of CPT. Potency, µM (top dose mostly 46.2 µM), inactives show top-dose activity change, negative = growth inhibition, usual class: inhibitors. actives 15% (n = 420,000). DT40 Tdp1-/- hTDP1 cells, no CPT, ATP luminescence, 48 h. AID 686978, 2013; note: nearly all actives have a fitted effect of over 55% in size
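DT40 Tdp1-/-;hTDP1 cells, no CPT (DMSO vehicle only), 400 cells/well; compounds pin-transferred; ≥48 hr, 37 °C; CellTiter-Glo 30 min RT dark, luminescence read.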
DT40 TDP1 CPT: qHTS for Inhibitors of human tyrosyl-DNA phosphodiesterase 1 (TDP1): qHTS in cells in presence of CPT; actives 12% (n = 420,000); chicken DT40 Tdp1-/-;hTDP1 cells + 20 nM CPT, ATP luminescence, 48 h; Potency, µM (series often up to 46.2 µM), for inactives: at the highest dose activity change, negative = growth inhibition, hits mostly inhibitors; note: nearly all actives have a fitted effect of over 55% in size
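Cell growth measured by CellTiter-Glo luminescence after a minimum 48 h, 37 C compound exposure with 20 nM CPT in Tdp1-knockout DT40 cells stably expressing hTDP1, seeded 400/well; qHTS titration format.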
VP16 counter: VP16 counterscreen qHTS for inhibitors of ROR gamma transcriptional activity; Drosophila S2 Gal4-VP16 UAS-luciferase, luminescence, 20 h; AID 2546, 2010; Potency, µM (highest dose often 53.6 µM), without a hit: at the top dose activity, negative = inhibition, hits mostly inhibitors; actives 3.5% (n = 310,000);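 note: Gal4-VP16 expression switched on by copper sulfate through the metallothionein promoter; nearly all actives have a fitted effect of over 50% in size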
RORgamma inh: qHTS for inhibitors of ROR gamma transcriptional activity | Nuclear receptor ROR-gamma (Mus musculus), P51450 | Potency, µM (titrated, usually from 53.6 µM), for inactives: at the highest dose activity change, negative = inhibition, actives largely listed as inhibitors | actives 5.4% (n = 310,000) | Drosophila S2 Gal4-RORgamma UAS-luciferase reporter, 20 h; note: nearly all actives have a fitted effect of over 60% in size
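Luminescence from a UAS-regulated Photinus luciferase reporter in stably transfected Drosophila Schneider cells is measured; decreased signal marks ROR gamma inhibition. Fusion expression is induced by 700 uM copper sulfate for 20 hr.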
TDP1 block: qHTS Assay for Inhibitors of Tyrosyl-DNA Phosphodiesterase (TDP1). Tyrosyl-DNA phosphodiesterase 1 (Homo sapiens), Q9NUW8. recombinant TDP1, AlphaScreen DNA substrate cleavage. Potency, µM (highest dose often 130 µM), inactives show at the highest dose activity change, negative = inhibition, most hits filed as inhibitors. actives 0.28% (n = 350,000). AID 485290, 2010; note: nearly all actives have a fitted effect of over 40% in size
Target sequence (Q9NUW8 whole entry, looked up): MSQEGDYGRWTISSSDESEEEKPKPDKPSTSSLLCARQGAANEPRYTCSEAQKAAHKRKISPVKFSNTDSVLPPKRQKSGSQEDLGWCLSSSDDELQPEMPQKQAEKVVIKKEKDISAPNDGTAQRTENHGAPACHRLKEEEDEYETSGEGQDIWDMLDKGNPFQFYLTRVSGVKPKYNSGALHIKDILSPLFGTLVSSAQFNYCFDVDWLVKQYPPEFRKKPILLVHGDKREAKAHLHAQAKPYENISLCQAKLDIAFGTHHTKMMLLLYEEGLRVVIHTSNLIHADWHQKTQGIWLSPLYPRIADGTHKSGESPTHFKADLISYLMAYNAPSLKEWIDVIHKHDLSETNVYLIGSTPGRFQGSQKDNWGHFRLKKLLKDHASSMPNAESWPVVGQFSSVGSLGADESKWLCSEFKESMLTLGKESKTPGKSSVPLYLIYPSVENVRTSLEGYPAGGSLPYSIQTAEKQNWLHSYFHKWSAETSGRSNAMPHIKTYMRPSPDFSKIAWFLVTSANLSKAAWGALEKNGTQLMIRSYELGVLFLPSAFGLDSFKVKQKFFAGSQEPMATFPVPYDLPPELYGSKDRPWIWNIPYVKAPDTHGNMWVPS
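Here, a 5' biotin and 3' phosphotyrosine-FITC DNA oligonucleotide reports Tdp1 activity: intact substrate bridges AlphaScreen beads, while cleavage leaves a 3' phosphate and drops signal. All incubations at room temperature.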
* = called active by the depositor; ? = inconclusive; . = no result given; [ ] = another dose, or the depositor's remark. Most compounds without a hit are left out; they make up all but 19% or so of the library. Calls come from the whole dose curve; as a rule, active = well fitted curve in the direction sought with a large enough effect; inconclusive = small, poorly fitted or top-dose-only effect, or another doubt; inactive = no such curve, though single readings can be large; an effect the other way counts as inactive or inconclusive. % is set by controls: 0 for no effect and ±100 for the full control effect; potency is the fitted concentration of half-maximal effect.

SMILES	TDP1 cell noCPT	DT40 TDP1 CPT	VP16 counter	RORgamma inh	TDP1 block
Cc1cccc(N2C(=O)CC(Sc3ncn[nH]3)C2=O)c1 (stereo not given)	1.84µM*	1.84µM*	-11.3%[10 µM]	12.6µM*	?
COc1cc(C(=O)N[C@H](C(=O)NC2CCCc3ccccc32)C(C)C)cc(OC)c1OC (stereo not given in full)	?	-20.6%	.	.	0.1%
CCOC(=O)c1ccc(NC(=O)COc2ccccc2CNCCc2ccccc2)cc1	?	?	?	?	2.6%
O=C(Cn1c(NCCO)nc2ccccc21)Nc1cccc(S(=O)(=O)N2CCCC2)c1	10.3µM*	?	.	.	0.6%
Cc1ccc(CN2CCCn3nc(C(=O)NCCc4ccccc4Cl)cc3C2=O)cc1	16.4µM*	20.6µM*	.	.	1.2%
CCn1c(/C=C/c2cc[n+](C)cc2)nc2ccccc21	-4.4%	-16.3%	1.7%	-29.4%	.
Cn1c(=O)c(-c2cc(F)cc(F)c2)nc2cnc(Nc3ccccc3)nc21	?	?	?	10µM*	.
Cc1ccc(CNC(=O)c2ccc(N3CCC4(CC3)CC(c3cccc(Br)c3)=NO4)c(NC(=O)c3ccccc3)c2)cc1	-6.4%	-9.1%	.	.	1.0%
Nc1cc2c(cc1[N+](=O)[O-])OCCOCCOCCO2	-3.4%	5.3%	-2.4%	1.1%	-2.6%
Cc1nc2cc(-c3ccccc3)nn2c(C)c1CCC(=O)NCc1ccco1	-19.3%	-2.7%	1.9%	32.7%	-3.9%
COc1ccccc1CNC(=O)c1cc(-c2ccccc2)nn1Cc1cc(C)no1	?	?	.	.	-1.8%
CC(=O)Nc1ccc(OCC(=O)NCc2ccccc2)cc1	-0.6%	23.2%	-29.9%	20.2%	5.5%
CC1=C(/C=C/C(C)=N\NC(=O)c2ccncc2)C(C)(C)CCC1	?	?	?	7.94µM*	-3.0%
Cc1ccc(C)c2sc(N3CCN(C(=O)C(C)(C)C)CC3)nc12	?	?	.	.	-2.6%
CCOC(=O)c1c(NC(=O)C2c3ccccc3Oc3ccccc32)sc(C(=O)N(CC)CC)c1C	23.1µM*	18.4µM*	-28.8%	-7.1%	-11.2%
Cc1cc(C)cc(NC(=S)NCCN(C2CCCCC2)C2CCCC2)c1	?	?	-0.1%[10 µM]	4.47µM*	0.0%
Cc1c(-c2ccccc2)sc2nc[nH]c(=S)c12	?	?	1µM*	0.501µM*	7.7%
O=C(NC(=S)Nc1ccc(Br)c(Cl)c1)C1CC1	-18.6%	-24.4%	7.94µM*	4.47µM*	-4.2%
N#CC1(NC(=O)COC(=O)c2ccc(Cl)nc2)CCCCC1	-9.3%	-22.8%	.	.	1.5%
COc1cc2c(cc1OC)CN(C(=O)/C=C/c1ccc(F)cc1)CC2	?	?	-12.4%	28.2%	10.8%
O=C(N/N=C/c1ccccc1Br)c1cccc(S(=O)(=O)N2CCOCC2)c1	-3.3%	-4.3%	.	.	4.1%
CCc1ccc(C2c3c(-c4ccccc4O)n[nH]c3C(=O)N2Cc2ccncc2)cc1 (stereo not given)	13µM*	14.6µM*	.	.	4.7%
O=C(Nc1ccccc1O)C(c1ccccc1)c1ccccc1	7.31µM*	?	15.8µM*	?	.
C#CCNC(=O)C[C@@H]1C[C@@]2(C(=O)OC)CCCCC=C2N(Cc2ccco2)C1=O	-14.7%	7.0%	.	.	.
CC(=O)C(N=Nc1ccccc1)(Sc1nnc(-c2ccccc2)n1-c1ccccc1)C(=O)Nc1ccccc1 (stereo not given)	?	-9.8%	-4.9%	-28.5%	4.0%
SMILES	TDP1 cell noCPT	DT40 TDP1 CPT	VP16 counter	RORgamma inh	TDP1 block
COC(=O)C(NC(=O)CCc1c(C)nc2cc(-c3cccc(F)c3)nn2c1C)C(C)C (stereo not given)	18.4µM*	?	.	.	-1.2%
CCN1CCCC1CNCC(O)COc1ccc(C(C)(C)C)cc1C (stereo not given)	5.8µM*	6.51µM*	1.0%	-48.2%	?
O=C1NCCN(Cc2ccoc2)C1CC(=O)N(CCO)Cc1ccccc1 (stereo not given)	-24.6%	19.8%	3.1%	-13.7%	8.3%
Cc1cc(C)nc(N/N=C/c2ccccc2OCc2cccc(Br)c2)n1	18.4µM*	?	35.5µM*	50.1µM*	8.2%
OC(CN1CCOCC1)CN(c1ccccc1)c1ccccc1 (stereo not given)	11.6µM*	?	-9.0%	2.3%	0.0%
CC(=O)N1CCN(C(=O)CNC(=O)c2ccc(Br)o2)CC1	5.8%	3.5%	4.9%	-3.4%	4.4%
CCCCN1CC[C@H]2C=CC[C@@H](C(=O)Nc3ccccc3)[C@H]2C1=O	-4.8%	?	.	.	.
CC(O)(c1cccc(F)c1)c1nc(-c2cnc3ccccc3c2)cs1 (stereo not given)	13µM*	14.6µM*	.	.	.
CCOC(=O)C1(CCc2ccccc2)CCN(C(=O)c2cccc(C)n2)CC1	?	?	?	14.1%	.
Cc1cc(NC(=O)NC(=O)c2ccc(F)cc2F)n[nH]1	?	1.3%	?	8.91µM*	0.0%
CC(C)(C)[C@H]1COC(=O)[C@H](NC(=O)OCC2c3ccccc3-c3ccccc32)C/C=C\C[C@@H](CC(=O)N[C@H](CO)Cc2ccccc2)C(=O)N1	8.2µM*	7.31µM*	.	.	-6.6%
Cc1ccc2nsnc2c1S(=O)(=O)Nc1cccc2cccnc12	.	.	0.631µM*	1.12µM*	22.1%
Cc1ccc(NC2=NC(c3ccccc3)n3c(nc(C)cc3=O)N2)c(C)c1 (stereo not given)	-7.2%	-14.5%	-0.7%	-21.1%	-1.0%
CC(C)n1c(/C=C/c2ccccc2)nc2ccccc21	?	-6.1%	15.8µM*	12.6µM*	-0.6%
CCNc1ccc(C2(O)C(=O)c3ccccc3C2=O)cc1	6.1%	12.3%	6.0%	4.3%	0.6%
C/C(=N\NC(=S)NC1CCCCC1)c1ccc(OC(F)F)cc1OC(F)F	25.9µM*	25.9µM*	?	?	.
CC1=NOC(=O)/C1=C\c1ccc(-c2ccc(Br)cc2)o1	11.6µM*	13µM*	?	?	-7.4%
CCC(C)(C)C1CCC2(CC1)NC(=O)N(CC(=O)N(C)Cc1ccc3c(c1)OCCO3)C2=O (stereo not given)	20.6µM*	?	.	.	1.7%
O=C(CSc1nnc2ccc(-c3ccc(Br)cc3)nn12)NCC1CCCO1 (stereo not given)	?	20.6µM*	.	.	.
CCOC(=O)c1c(C)c(C(=O)N(C)C2CCCCC2)c(C)n1C	-17.5%	-12.3%	18.3%	-1.5%	6.6%
CN(Cc1ccccc1)C(=O)COC(=O)/C=C/c1ccco1	-13.0%	2.8%	24.0%	17.2%	39.8µM*
Cc1cc(NC(=O)CSc2nnc(-c3ccncc3)n2-c2ccccc2)no1	1.3%	-11.7%	-2.8%	2.0%	6.1%
